HCMV antiviral: inhibitors of human cytomegalovirus | AID 1259415 | 410,000 compounds, 4.5% hits | activity change, negative = inhibition, % at 57.5 µM | HFF cells, HCMV-luciferase reporter, 72 h; stronger effect = lower value; in the data active means activity change below about -60%; inconclusive means no clear call, values can overlap the other calls; inactive means above about -39%
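Two-dose cell screen: HFF monolayers treated with compounds and infected with luciferase-expressing HCMV at 1 PFU/cell, 72 h at 37C, then lysed for luciferase measurement.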
MARV entry inh: inhibitors of Marburg virus binding or cell entry; Marburg virus pseudotyped entry inhibition, cell reporter; Potency, µM (top dose mostly 37.8 µM), actives largely listed as inhibitors; 300,000 compounds, 1.8% hits; AID 540276; calls by dose curve; tested in HEK293 cells
FMDV inh: blocks foot and mouth disease virus; FMDV antiviral cell-based qHTS; Potency, µM (doses to about 57.9 µM), actives largely listed as inhibitors; 410,000 compounds, 1.2% hits; AID 1159524; calls by dose curve; tested in HEK293T cells; further: read-out not given here; nearly all actives have a fitted effect of over 45% in size
LASV entry inh: Lassa virus entry inhibition. AID 540256. Potency, µM (highest dose often 37.9 µM), most hits filed as inhibitors. 300,000 compounds, 1.2% hits. Lassa virus pseudotype entry inhibition, cell reporter; calls by dose curve; tested in HEK293 cells; further: nearly all actives have a fitted effect of over 50% in size
A number is an active result; . = inactive; ? = inconclusive; / = no result shown; ! = not active in a repeat. Only some compounds are listed: those with a hit (about 6.2% of all), similar ones and a draw of the others.

SMILES	HCMV antiviral	MARV entry inh	FMDV inh	LASV entry inh
CN(C)CCCN(C(=O)c1cc2cc([N+](=O)[O-])ccc2s1)c1nc2cc3c(cc2s1)OCCO3	-98	?	40µM	?
COc1ccc(-n2nnc3c(SC(C(C)=O)C(=O)N(C)C)ncnc32)cc1 (stereo unspecified)	.	/	32µM	/
Brc1ccc(/C=N/Nc2ccc3ccccc3n2)cc1	.	.	.	?
COc1ccc(/C=N/NC(=O)c2ccn[nH]2)cc1COc1ccc([N+](=O)[O-])c(C)c1	?	.	.	?
COc1ccc(NC(=O)CN(C)S(=O)(=O)c2ccc3[nH]c4c(c3c2)CCCC4)cc1Cl	.	/	?	.
CC(=O)Nc1nc(COc2ccccc2)cs1	.	.	.	.
CC1(C)N=C(N)N=C(N)N1c1cccc(CC(=O)Nc2ccccc2)c1	-82	/	.	/
CCCCNc1c(CCc2ccccc2)nc2nc(C)cc(C)n12	.	/	.	/
CN(C)S(=O)(=O)c1ccc(NC(=S)NC(=O)C2CCC2)cc1	.	/	.	/
COc1cccc(N2CCN(C3=NS(=O)(=O)C(c4ccc(C)cc4)=C3C)CC2)c1	.	?	.	.
O=C(Nc1nc(COc2ccccc2)cs1)C12CC3CC(CC(C3)C1)C2	-84	.	.	.
Cc1nc2ncccn2c1-c1csc(Nc2ccc(N(C)C)cc2)n1	-65	?	?	.
CCS(=O)(=O)c1cc([N+](=O)[O-])c(Sc2ccccc2NC(C)=O)s1	?	?	16µM	?
CC(C)(C)c1ccc2c(c1)C(=O)c1ccccc1C2=O	.	?	.	8.9µM
Cc1ccccc1CS(=O)(=O)c1nnc([C@H](Cc2ccccc2)NC(=O)OC(C)(C)C)o1	.	?	28µM	?
CCOc1ccccc1NC(=O)N1CCC(NC(=O)c2cccc(C)c2)CC1	.	.	.	.
CC1(C)N=C(N)N=C(N)N1c1ccc(OCC(=O)N2CCOCC2)c(Cl)c1	-101	/	.	/
O=C(NCCc1ccccn1)c1cc(-c2ccc(Cl)c(Cl)c2Cl)nc2ccccc12	?	?	39.8µM	?
CCC(C)[C@@H](NC(=O)OC(C)(C)C)c1nnc(S(=O)(=O)Cc2cccc(C)c2)o1 (stereo partly specified)	.	?	32µM	?
CC1=C[C@@H](C)OC2(C1)C(=O)N(CC1CC1)c1cccc(Br)c12 (stereo partly specified)	/	.	/	/
CCn1c(=S)[nH]c2scc(-c3cccs3)c2c1=O	-63	.	.	.
CC1(C)N=C(N)N=C(N)N1c1ccc(OCCCOc2ccccc2)c(Cl)c1	-100	/	?	/
COc1ccc(NC(=O)CSc2nc3nc(C)c(Cc4ccccc4)c(C)n3n2)cc1OC	-66	/	.	.
CC(=O)N1CCc2cc(S(=O)(=O)NC(CC(C)C)C(=O)Nc3ccc(C(C)C)cc3)ccc21 (stereo unspecified)	.	.	.	.
Cc1ccccc1C(=O)Nc1nc(-c2ccc(Br)cc2)ns1	-95	.	?	.
SMILES	HCMV antiviral	MARV entry inh	FMDV inh	LASV entry inh
CN(C(=O)COC(=O)c1nc(Cl)c(Cl)c(Cl)c1Cl)C1CCS(=O)(=O)C1 (stereo unspecified)	-99	?	16µM	5.6µM
N=C(N)SCCN	.	35µM!	.	.
O=[N+]([O-])c1cccc(C=NNc2ccc3ccccc3n2)c1O	-97	2.2µM	10µM	2.5µM
CCCCS(=O)(=O)/C=C\C=C/S(=O)(=O)CCCC	/	?	?	11µM
CCOC(=O)c1c(C)n(C)c2ccc(OCC(O)CN3CCN(C)CC3)cc12 (stereo unspecified)	.	.	.	/
Cc1cnc(C(=O)O)c[n+]1[O-]	/	/	.	/
CC(=O)CSc1nc2cc3c(cc2cc1C#N)OCCO3	.	1.4µM	.	?
O=C(NCCN1CCOCC1)c1cc(Sc2ccccc2Cl)nc2ccccc12	-61	.	/	.
O=C(NCCc1ccccc1)C(=O)NCC1(c2ccccc2)CCCC1	.	.	.	.
COc1cccc(CN2CC3(CCN(C)CC3)c3c(n(C)c4cc(OC)ccc34)[C@H]2CO)c1	.	/	/	/
O=C(NCCc1ccc(Cl)cc1)c1ccc(CS(=O)Cc2cccc(Cl)c2)o1 (stereo unspecified)	-64.1	/	?	.
CCOc1cc2c(cc1O)C(=NO)CC1C2CCC2(C)C(O)CCC12 (stereo unspecified)	-76	?	.	?
Cc1nc2ccccc2n1CC(O)COc1ccc(Br)cc1 (stereo unspecified)	-80.3	?	?	/
O=C(OCC(=O)N1CCOCC1)c1ccc[nH]c1=O	.	.	.	.
COc1ccc(-c2noc(-c3ccc(NCc4ccco4)c([N+](=O)[O-])c3)n2)cc1	.	?	.	.
COc1ccc(-n2c(=O)c(CCc3ccccc3)nc3cnc(N4CCOCC4)nc32)cc1	/	/	.	/
Cc1cc(NC(=O)CSc2ccc(F)cc2)no1	?	/	.	/
Cc1ccc(NC(=O)c2cc(S(=O)(=O)N(C)C3CCCCC3)ccc2F)cc1C	.	/	.	.
CCCCS(=O)(=O)/C=C\C1C2C=CC(C2)C1S(=O)(=O)CCCC (stereo unspecified)	.	.	.	?
CCN(CC)CCN(C(=O)c1ccc(C(=O)c2ccccc2)cc1)c1nc2cc3c(cc2s1)OCO3	.	.	.	.
CCCCCCCCCCCCCCCCCCOCC(O)CO (stereo unspecified)	/	/	.	/
Cc1nc2ccccc2n1CC(O)COc1ccccc1Cl (stereo unspecified)	-74.1	/	?	/
CC(C)(C)OC(=O)N1CCC[C@@H]1C(O)(c1ccccc1)c1ccccc1	/	.	/	/
Fc1ccc2nc(-c3ccccc3)ccc2c1	.	/	.	/
O=C(CSc1nc2c([nH]c3ccccc32)c(=O)n1-c1ccc(Cl)cc1)NCC1CCCO1 (stereo unspecified)	.	/	.	.
O=C1NCN(c2ccccc2)C12CCN(C(c1cccc3ccccc13)c1nnnn1Cc1ccccc1)CC2 (stereo unspecified)	.	/	.	/
Nc1cc(=O)[nH]c(=O)n1-c1cccc(F)c1	-84	.	.	.
O=C(COC(=O)c1ccc[nH]c1=O)Nc1ccc(N2CCCCC2)cc1	-75	/	2.5µM	/
C[C@H]1[C@@H](NC(=O)Nc2cccc(C#N)c2)CC[C@@]23CCCN2C(=O)CCC[C@@H]13	.	/	/	/
O=C1COCc2ccc(-c3ccc(Cl)cc3)cc2N1CCN1CCOCC1	.	/	/	/

From PubChem
